Records with an inconclusive call do not appear. Activity calls are given as the source filed them. Calls follow the shape of the dose curve; as a rule, active = well fitted inhibition curve with a large enough effect; inconclusive = small, poorly fitted or top-dose-only effect; inactive = flat fitted curve, though single readings scatter.
System: ATS189
Test: qHTS profiling for inhibitors of Plasmodium falciparum proliferation (AID 504749); also: nearly all actives have a fitted effect of over 60% in size;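 as to activity, negative = inhibition: 0% = DMSO vehicle and full inhibition = artemisinin control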
Conditions: P. falciparum in erythrocytes, SYBR Green DNA, 72 h; series mostly up to 28.7 µM; activity, negative = inhibition: at the top concentration
Outline: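 Three-day growth assay of blood-stage parasites in erythrocytes (0.3% parasitemia, 2.5% hematocrit) at 37 C, 5% CO2, quantified by SYBR Green DNA staining after overnight detergent lysis.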
Potency is read from the fitted curve at half-maximal effect.

SMILES	activity, negative = inhibition	Potency
CC1NCCOC1c1ccccc1 (stereo not given)	-4.71% (inactive)	–
CCCC(C)(COC(N)=O)COC(=O)NC(C)C (stereo not given)	11.1% (inactive)	–
N#CC(C#N)=Cc1ccc(O)c(O)c1	17.8% (inactive)	–
Nc1ccncc1	8.03% (inactive)	–
CC(=O)[C@H]1CC[C@H]2[C@@H]3CC[C@H]4C[C@H](O)CC[C@]4(C)[C@H]3C(=O)C[C@]12C	2.03% (inactive)	–
CCC(C(N)=O)N1CCCC1=O (stereo not given)	-3.44% (inactive)	–
CN(C)CCc1ccc(O)cc1	5.38% (inactive)	–
NCC(CC(=O)O)c1ccc(Cl)cc1 (stereo not given)	1.82% (inactive)	–
C=C1CC[C@@]2(O)[C@H]3Cc4ccc(O)c5c4[C@@]2(CCN3CC2CC2)[C@H]1O5	-11% (inactive)	–
NP(N)(=O)NC(=O)c1ccc(F)cc1	-0.671% (inactive)	–
CC[N+]1(C)CCCC(OC(=O)C(O)(c2ccccc2)c2ccccc2)C1 (stereo not given)	11.8% (inactive)	–
CC(=O)Nc1cc([As](=O)(O)O)ccc1O	-21.1% (inactive)	–
CC(C)CC(N(C)C)C1(c2ccc(Cl)cc2)CCC1 (stereo not given)	-0.702% (inactive)	–
CCC(COC(=O)c1cc(OC)c(OC)c(OC)c1)(c1ccccc1)N(C)C (stereo not given)	-0.485% (inactive)	–
NN=C(N)N	8.54% (inactive)	–
CC(=O)[C@H]1CC[C@H]2[C@@H]3CC[C@H]4C[C@](C)(O)CC[C@]4(C)[C@H]3CC[C@]12C	8.67% (inactive)	–
CCOC(=O)C1(c2ccccc2)CCN(CCC(C#N)(c2ccccc2)c2ccccc2)CC1	–	3.55 µM (active)
Oc1cc(Cl)ccc1Oc1ccc(Cl)cc1Cl	–	7.08 µM (active)
C=C(C)[C@H]1Cc2c(ccc3c2O[C@@H]2COc4cc(OC)c(OC)cc4[C@@H]2C3=O)O1	-5.32% (inactive)	–
Clc1ccc(COC(Cn2ccnc2)c2ccc(Cl)cc2Cl)cc1 (stereo not given)	–	3.16 µM (active)
